# The full data set covers some 21,000 targets. This sample favours those with the largest changes.
# Target: HPRT1_P00492_66_EMGGHHIVALCVLK (UniProt P00492)
# Test: probe-labelled cysteine peptide fold change vs DMSO (competition) (log2 fold change); higher = less target engagement (more negative = stronger competition)
# Conditions: THP-1, incubation time: 4 h
# 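Note: competitive chemoproteomic profiling in live THP-1 cells with an iodoacetamide desthiobiotin (IA-DTB) probe, comparing probe-labelled peptide intensities in compound-treated cells against DMSO-treated controls.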
# Chain of UniProt P00492 (P00492 whole entry, looked up): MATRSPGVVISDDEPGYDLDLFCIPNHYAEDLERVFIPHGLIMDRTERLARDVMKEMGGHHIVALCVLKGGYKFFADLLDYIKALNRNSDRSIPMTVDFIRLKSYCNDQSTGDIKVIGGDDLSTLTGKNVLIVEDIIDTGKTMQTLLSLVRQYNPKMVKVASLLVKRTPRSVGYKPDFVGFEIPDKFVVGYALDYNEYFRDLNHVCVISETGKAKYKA
compound,measurement,setting,value
CC1Cc2ccccc2N1C(=O)C1CCCN(C(=O)CCl)C1 (mixture of isomers) [TRIM25 ligand 11 (diastereomer mixture)],probe-labelled cysteine peptide fold change,10 µM,-0.135
same,probe-labelled cysteine peptide fold change,50 µM,0.123

# Source: the supplement of paper PMC12067093, “Discovery and optimisation of a covalent ligand for TRIM25 and its application to targeted protein ubiquitination” (Chemical Science, 2025)
